Assay results published in PubChem BioAssay AID1745849 (National Center for Advancing Translational Sciences (NCATS), 2022).
The campaign covered roughly 2,100 compounds. About 320 (15%) were called active. Another 52% or so got no clear call; they are omitted. The list shows a part of the results. A number with no mark means an inactive call. Calls follow the shape of the dose curve; as a rule, active = well fitted cell-killing curve with a large enough effect; inconclusive = small, poorly fitted or top-dose-only effect, or effect the other way; inactive = flat fitted curve, though single readings scatter.
% is scaled to controls: 0 for no effect and ±100 for the full control effect; potency is read from the fitted curve at half-maximal effect.

Assay: Viability Counterscreen for CMV-Luciferase Assay of Inhibitors of ATXN expression; also: nearly all actives have a fitted effect of over 55% in size
Settings: HEK-293 CMV-luciferase cells viability, protease fluorescence, 24 h; series mostly up to 57.5 µM
Excerpt: PI: Daniel Scoles Ph.D. University of Utah School of Medicine, Salt Lake City, Utah MLPCN Grant: NS073009 Spinocerebellar ataxia type 2 (SCA2) is a multisystem neurodegenerative disease caused by a dominantly acting mutation leading to expansion of a polyQ domain in the ataxin-2 protein (ATXN2). SCA2 patients develop progressive ataxia and later lose function in other neuronal systems. Prominent parkinsonian signs develop in some patients. Like many neurodegenerative disorders, no symptomatic or disease-modifying treatments are known. The primary objective of the proposed research is to identify compounds inhibiting ATXN2 expression and to test them for efficacy in SCA2 mouse models. We have developed a cell-based assay paired with an in vivo mouse model using identical luciferase expression constructs. This approach takes advantage of an ATXN2-luciferase transgene, with the luciferase gene flanked by the upstream and downstream portions of the ATXN2 gene. Here we describe a 5-7 dose quantitative high thoroughput screen (qHTS) for compounds lowering ATXN2 expression. We screened the NIH Molecular Libraries Small Molecule Repository (MLSMR) and NCGC's mechanistically annotated (MIPE) and drug repurposing (NPC) collections of compounds for lowering expression of an ATXN2-luciferase reporter in HEK-293 cells. The assay is a multiplexed cell viability assay to ensure target reduction in the absence of cytotoxicity. Secondary qHTS assays included a CMV-luciferase reporter expressed in HEK-293 cells as well as a biochemical assay using recombinant luciferase to detect inhibitors of the reporter enzyme. Compounds that inhibit ATXN2 expression but is not cytotoxic were selected for confirmatory and secondary screens.
PROTOCOL TABLE (as described by Inglese J, Shamu CE and Guy RK. 2007) SEQUENCE No. (e.g., 1, 2, 3, etc.); […] (e.g., Cells, Incubation, Reagent, etc.); VALUE; DESCRIPTION. 1; Cells; 4 uL; white, solid bottom, 1536-well Greiner assay plate. 2; Incubation; 2 hr; 37 degree C in 5% humidified CO2. 3; Compounds; 23 nL; Kalypsis pintool (Wako USA) equipped with a 1536-well pin head. 4; Incubation; 24 hr; 37 degree C in 5% humidfified CO2. 5; Reagent; 1 uL; Gly-Phe-7-Amino-4-trifluoromethylcoumarin. 6; Incubation; 30 min; 37 degree C in 5% humidfified CO2. 7; Detection; Fluorescence; Viewlux plate reader (PerkinElmer). 8; Reagent; 3 uL; SteadyGlo luciferase solution (Promega). 9; Incubation; 5 min; room temperature. 10; Detection; Luminescence; ViewLux plate reader (PerkinElmer). NOTES (numbers refer to Sequence numbers above) 1. HEK-293 cells expressing CMV-luciferase reporter (designated as SC cells) were suspended in phenol-red free DMEM and dispensed in assay plates using a Multidrop Combi dispenser (Thermo Fisher Scientific). 2. Assay plates were incubated. Evaporation was prevented by covering assay plates with metal lids containing holes to allow gas diffusion. 3. Compounds were added in a dose response manner with the final concentrations of 57, 11.4, 2.28, 0.46, 0.091, 0.018, 0.0037 uM. Vehicle-only plates, with DMSO being pin-transferred to columns 5-48, were inserted uniformly at the beginning and the end of each library to monitor and record any shifts in assay performance. 5. 125 uM Gly-Phe-7-Amino-4-trifluoromethylcoumarin (MP Biomedicals) working concentration was used at a final concentration of 25 uM. 7. To assess cell viability; the assay plates were read using the ViewLux high-throughput CCD imager (PerkinElmer), wherein single end-point fluorescence measurement was acquired (excitation 405/10; emission 540/25 nm). 8. Detection reagent SteadyGlo Luciferase (Promega) was added to the assay plate. 10. Luminescence is then measured on the ViewLux imager equipped with a clear emission filter using a 2 sec exposure. […]
With `CC12CCC3C(CCC4(O)CC(O)CCC34C=NO)C1(O)CCC2C1=COC(=O)C1` (stereo not drawn) the Potency was 0.891 µM (active).
With `C[C@@H]1O[C@@H](O[C@@H]2C=C3CC[C@@H]4C(CC[C@]5(C)[C@@H](c6ccc(=O)oc6)CC[C@]45O)[C@@]3(C)CC2)[C@H](O)[C@H](O)[C@H]1O` (stereo partly drawn) the Potency was 8.91 µM (active).
For `N[C@@H](Cc1ccc(N(CCCl)CCCl)cc1)C(=O)O`, the Potency was 12.6 µM (active).
In the case of `COc1ccc(CC2C(=O)NC(C)C(=O)N(C)C3C(=O)N(C)C(Cc4ccc(O)c(c4)Oc4ccc(cc4)C3O)C(=O)NC(C)C(=O)NC(C)C(=O)N2C)cc1` (stereo not drawn), the Potency is reported as 0.355 µM (active).
In the case of `COc1ccc(CC2NCC(O)C2OC(C)=O)cc1` (stereo not drawn), the Potency is reported as 0.282 µM (active).
For `O=C(Nc1ccc(OC(=O)N2CCCCC2)cc1)N1CCOCC1`, the Potency was “inactive”.
For `Cc1cccc(C)c1-n1nnnc1C(c1cc2ccccc2o1)N1CCC(n2c(=O)[nH]c3ccccc32)CC1` (stereo not drawn), the Potency was 7.94 µM (active).
Work on `CCC1(OC(=O)CN)C(=O)OCc2c1cc1n(c2=O)Cc2cc3ccccc3nc2-1` (stereo not drawn) yielded an activity change, negative = cytotoxicity of 14.6% [at 11.4 µM].
For `Oc1c(Cl)cccc1Cc1cc(Cl)cc(Cl)c1O`, the Potency was 15.8 µM (active).
With `COc1cccc2c1C(=O)c1c(O)c3c(c(O)c1C2=O)CC(O)(C(C)=NO)CC3OC1CC(N)C(O)C(C)O1` (stereo not drawn) the Potency was 14.1 µM (active).
With `CN1C(=O)NC(=O)/C(=C\C=C\c2ccccc2[N+](=O)[O-])C1=O` the Potency was 7.94 µM (active).
For `O=C(NN=Cc1ccc(N(CCCl)CCCl)cc1)c1cc(=O)[nH]c(=O)[nH]1`, the Potency was “inactive”.
Compound `C1=NCCc2c1[nH]c1ccccc21` has an activity change, negative = cytotoxicity of 1.29% [at 11.4 µM].
In the case of `c1ccc(CNc2c3c(nc4ccccc24)CCC3)cc1`, the Potency is reported as “inactive”.
For `COC12C(COC(N)=O)C3=C(C(=O)C(C)=C(N)C3=O)N1CC1C2N1C` (stereo not drawn), the Potency was 12.6 µM (active).
In the case of `O=c1[nH]c2ccccc2n1C1CCN(C(CCc2ccccc2)c2nnnn2C2CCCC2)CC1` (stereo not drawn), the Potency is reported as 11.2 µM (active).
With `COC(=O)c1nc(-c2ccc3c(n2)C(=O)C(N)=C(OC)C3=O)c(N)c(-c2ccc(OC)c(OC)c2O)c1C` the Potency was 20 µM (active).
In the case of `CCCCN=C[C@]12CCC(O)CC1(O)CCC1[C@@H]2CC[C@]2(C)[C@H](C3C=CC(=O)O3)CCC12O` (stereo partly drawn), the Potency is reported as 1.78 µM (active).
With `Cc1ccc(-c2nc(N(C)C3CCN(C)CC3)c3ccccc3n2)cc1` the Potency was “inactive”.
For `O=C1NC(=O)N(CCc2ccc(F)cc2)C(=O)/C1=C/C=C/c1ccccc1`, the Potency was 7.94 µM (active).
For `c1ccc2sc(N3CCNCC3)nc2c1`, the Potency was “inactive”.
With `O=[N+]([O-])c1oc2ccc3ccccc3c2c1CCO` the Potency was 20 µM (active).
With `CC(C)(C)n1nnnc1C(CCc1ccccc1)N1CCC(n2c(=O)[nH]c3ccccc32)CC1` (stereo not drawn) the Potency was 20 µM (active).
